Results taken from PubChem BioAssay (NCI).
Compounds without any hit were thinned out: in the full panel of roughly 83,000, 20% have a hit.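 The endpoint reported here, percent growth, reads 100 for growth as untreated, 0 for no net growth and -100 for all cells dead.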 Calls of active or inactive are those of the source. How the source made its calls: active means growth percent below 10; inactive means the rest.

What was measured:
Test in all cases: NCI-60 one-dose screen, 48 h (100 = growth as untreated, 0 = no growth, -100 = all killed)
Settings in all cases: 10 µM unless noted
HCT-15 colon = tested on: HCT-15 colon
HT29 colon = tested on: HT29 colon
SNB-75 CNS = tested on: SNB-75 CNS
SNB-19 CNS = tested on: SNB-19 CNS
U251 CNS = tested on: U251 CNS
LOX IMVI melanoma = tested on: LOX IMVI melanoma
SK-MEL-28 melanoma = tested on: SK-MEL-28 melanoma
SN12C renal = tested on: SN12C renal
UO-31 renal = tested on: UO-31 renal
TK-10 renal = tested on: TK-10 renal
ACHN renal = tested on: ACHN renal
CAKI-1 renal = tested on: CAKI-1 renal
A498 renal = tested on: A498 renal
CCRF-CEM leukemia = tested on: CCRF-CEM leukemia
MOLT-4 leukemia = tested on: MOLT-4 leukemia
UACC-62 melanoma = tested on: UACC-62 melanoma
SK-MEL-2 melanoma = tested on: SK-MEL-2 melanoma
EKVX NSCLC = tested on: EKVX NSCLC
PC-3 prostate = tested on: PC-3 prostate
SK-MEL-5 melanoma = tested on: SK-MEL-5 melanoma

Measured: growth

C=C(C)C1CC(O)C2(C)CCCC3C2C1CC(C)C3(C)CC/C(C)=C/C(O)C1CCC(=O)c2c(OC)cc(OC)cc21 (stereo unspecified)
active: A498 renal 9.01%
inactive: HCT-15 colon 30.7% | HT29 colon 46.6% | SNB-75 CNS 38.3% | SNB-19 CNS 56.5% | U251 CNS 35.9% | LOX IMVI melanoma 22.5% | SK-MEL-28 melanoma 49.6% | SN12C renal 59.2% | UO-31 renal 47.6% | TK-10 renal 55.6% | ACHN renal 41.1% | CAKI-1 renal 48.5% | CCRF-CEM leukemia 25.7% | MOLT-4 leukemia 21.7%

CN1C(=O)C2(SCC(C(=O)NCc3ccccc3)N2C(=O)C2CCCCC2)c2ccccc21 (stereo unspecified)
inactive: HCT-15 colon 99.2% | HT29 colon 102% | SNB-75 CNS 47.2% | SNB-19 CNS 98.5% | U251 CNS 98.3% | UACC-62 melanoma 93.4% | LOX IMVI melanoma 91.6% | SK-MEL-28 melanoma 113% | SK-MEL-2 melanoma 81.8% | EKVX NSCLC 86.8% | SN12C renal 102% | UO-31 renal 64% | TK-10 renal 115% | ACHN renal 104% | A498 renal 98.9% | CCRF-CEM leukemia 102% | MOLT-4 leukemia 78.7%

Cc1cc(NS(=O)(=O)c2ccc(-c3cnc(C4CC4)o3)cc2)ccc1Cl
active: HT29 colon -17.1% | SNB-75 CNS -0.004% | A498 renal -17.8%
inactive: HCT-15 colon 17% | SNB-19 CNS 44.3% | PC-3 prostate 24.7% | SK-MEL-5 melanoma 24.8% | UACC-62 melanoma 26.4% | LOX IMVI melanoma 46.5% | SK-MEL-28 melanoma 50.5% | SK-MEL-2 melanoma 45.3% | EKVX NSCLC 28.5% | SN12C renal 48.4% | UO-31 renal 46.5% | TK-10 renal 54.3% | ACHN renal 40.4% | CAKI-1 renal 34.7% | CCRF-CEM leukemia 14.4% | MOLT-4 leukemia 17.8%

COc1cc2nc(N3CCCC3)nc(NCCc3ccccc3)c2cc1OC
active: HCT-15 colon -55.1% | HT29 colon 5.28% | LOX IMVI melanoma -74.8% | CCRF-CEM leukemia 0.115% | MOLT-4 leukemia -2.23%
inactive: SNB-75 CNS 93.5% | SNB-19 CNS 87.6% | PC-3 prostate 67% | SK-MEL-5 melanoma 90.3% | UACC-62 melanoma 94.7% | SK-MEL-28 melanoma 88.6% | SK-MEL-2 melanoma 103% | EKVX NSCLC 59.5% | SN12C renal 75.9% | UO-31 renal 69.2% | TK-10 renal 98.3% | ACHN renal 85.7% | CAKI-1 renal 80.5% | A498 renal 83.1%

OCc1ccc(N2CCc3cccc(F)c3C2)cc1Cl
inactive: HCT-15 colon 88.9% [0.1 µM] | HT29 colon 16.2% [0.1 µM] | SNB-75 CNS 108% [0.1 µM] | SNB-19 CNS 85.2% [0.1 µM] | U251 CNS 53.5% [0.1 µM] | LOX IMVI melanoma 105% [0.1 µM] | SK-MEL-28 melanoma 113% [0.1 µM] | SK-MEL-2 melanoma 91.1% [0.1 µM] | EKVX NSCLC 104% [0.1 µM] | SN12C renal 92.9% [0.1 µM] | UO-31 renal 91.6% [0.1 µM] | ACHN renal 108% [0.1 µM] | CAKI-1 renal 63.5% [0.1 µM] | CCRF-CEM leukemia 96% [0.1 µM] | MOLT-4 leukemia 100% [0.1 µM]
active: TK-10 renal -0.0842% [0.1 µM] | A498 renal -16.3% [0.1 µM]

COc1ccc(C(=S)N2CCN(c3cccc(Cl)c3)CC2)cc1
inactive: HCT-15 colon 108% | HT29 colon 101% | SNB-75 CNS 93.2% | SNB-19 CNS 101% | U251 CNS 112% | UACC-62 melanoma 85.2% | LOX IMVI melanoma 103% | SK-MEL-28 melanoma 103% | SK-MEL-2 melanoma 80.4% | EKVX NSCLC 93.2% | SN12C renal 103% | UO-31 renal 83.2% | TK-10 renal 94% | ACHN renal 109% | A498 renal 106% | MOLT-4 leukemia 108%

O=S(=O)(Nc1ccc(Cl)c(F)c1)c1ccc(-c2cnc(C3CC3)o2)cc1
active: HT29 colon -6.67% | SNB-75 CNS -7.32% | A498 renal -16.1%
inactive: HCT-15 colon 21.1% | SNB-19 CNS 44.9% | PC-3 prostate 29.9% | SK-MEL-5 melanoma 17.4% | UACC-62 melanoma 24.8% | LOX IMVI melanoma 40.3% | SK-MEL-28 melanoma 58.5% | SK-MEL-2 melanoma 31.9% | EKVX NSCLC 34.4% | SN12C renal 47.6% | UO-31 renal 48.6% | TK-10 renal 45.5% | ACHN renal 47.5% | CAKI-1 renal 32.1% | CCRF-CEM leukemia 19.9% | MOLT-4 leukemia 28.6%

COc1ccc(-c2nc3ccc(-c4nc5ccc(N6CCN(C)CC6)cc5[nH]4)cc3[nH]2)cc1OC
inactive: HCT-15 colon 91% | HT29 colon 49.4% | SNB-75 CNS 54% | SNB-19 CNS 90.3% | PC-3 prostate 62.8% | SK-MEL-5 melanoma 26.3% | UACC-62 melanoma 19.2% | LOX IMVI melanoma 43.9% | SK-MEL-28 melanoma 39% | SK-MEL-2 melanoma 45% | EKVX NSCLC 85.4% | SN12C renal 71.1% | UO-31 renal 99.4% | TK-10 renal 84.3% | ACHN renal 100% | CAKI-1 renal 71.9% | A498 renal 76.6% | CCRF-CEM leukemia 51.7% | MOLT-4 leukemia 61.1%
